From PubChem BioAssay AID720540 (National Center for Advancing Translational Sciences (NCATS), 2013)
In all, about 1,300 compounds went through this assay and about 460 (35%) were called active. Not shown: some 39% with an inconclusive outcome. The list shows a part of the results. Unmarked numbers belong to inactive results. Calls come from the whole dose curve; as a rule, active = well fitted inhibition curve with a large enough effect; inconclusive = small, poorly fitted or top-dose-only effect; inactive = flat fitted curve, though single readings scatter.

What follows are compounds tested against Protein phosphatase EYA2 (Homo sapiens) (UniProt O00167) (assay: qHTS for Inhibitors of the Phosphatase Activity of Eya2: Confirmatory Assay for Cherry-picked Compounds). Details: purified EYA2 phosphatase activity, qHTS confirmation; series mostly up to 46.1 µM; activity change, negative = inhibition: at the top concentration.
Procedure, shortened: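 Eya2 (0.2 uM working solution) preincubated 10 min at room temperature with compound in pH 7.5 HEPES buffer with MgCl2, BSA, DTT. OMFP added (50 uM working solution), 10 min more; fluorescence 485/525 nm, normalized to EGTA and DMSO.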
Note: nearly all actives have a fitted effect of over 65% in size.
Potency is the fitted concentration of half-maximal effect.
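Throughout, for activity change, negative = inhibition: 0% = DMSO wells and -100% = EGTA control giving full inhibition.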

Sequence of Protein phosphatase EYA2 (Homo sapiens) (O00167 whole entry, looked up): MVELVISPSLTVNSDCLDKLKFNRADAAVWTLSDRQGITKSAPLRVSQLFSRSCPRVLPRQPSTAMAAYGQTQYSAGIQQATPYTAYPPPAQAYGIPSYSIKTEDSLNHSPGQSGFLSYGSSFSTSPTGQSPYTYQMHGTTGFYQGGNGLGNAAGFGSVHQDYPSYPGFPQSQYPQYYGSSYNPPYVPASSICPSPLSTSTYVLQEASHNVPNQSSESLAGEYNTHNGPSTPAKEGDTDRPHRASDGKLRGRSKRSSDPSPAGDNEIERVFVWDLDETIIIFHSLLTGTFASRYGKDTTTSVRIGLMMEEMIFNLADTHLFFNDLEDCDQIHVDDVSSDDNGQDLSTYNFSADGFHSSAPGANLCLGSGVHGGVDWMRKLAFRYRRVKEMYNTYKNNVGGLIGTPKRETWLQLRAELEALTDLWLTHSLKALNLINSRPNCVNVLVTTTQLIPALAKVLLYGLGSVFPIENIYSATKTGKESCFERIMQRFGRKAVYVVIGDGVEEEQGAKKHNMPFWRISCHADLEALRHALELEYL

Row | SMILES | Potency | activity change, negative = inhibition [%]
1 | CCOc1ccc2nc(N3CCCC(C(=O)N4CCN(CC)CC4)C3)sc2c1 (stereo unspecified) | – | -10
2 | O=c1c(O)c(-c2ccc(O)cc2O)oc2cc(O)cc(O)c12 | 8.49 µM (active) | –
3 | O=C1NC(=O)/C(=C\c2ccccc2OCc2cccc([N+](=O)[O-])c2)N1 | – | -27.6
4 | N#C/C(=C\c1ccc(OC(=O)c2ccccn2)cc1)C(N)=O | 16.9 µM (active) | –
5 | CCCC(=O)NC(c1ccc(OC)c(OC)c1)c1cc(Cl)c2cccnc2c1O (stereo unspecified) | 2.69 µM (active) | –
6 | CCN(C)c1ccc(/C=C/c2ccnc3ccccc23)cc1 | 21.3 µM (active) | –
7 | COc1ccc(/C=C/C(=O)Nc2ccc3nc4n(c(=O)c3c2)CCCC4)cc1 | – | -23.1
8 | COc1ccc(Oc2nc(-c3ccccn3)ncc2OC)cc1 | 19 µM (active) | –
9 | COc1cc(C(=O)Nc2scc(-c3ccc(Br)cc3)c2C(=O)O)cc(OC)c1OC | 19 µM (active) | –
10 | COC(=O)c1c(C)[nH]c(C(=O)C(C)OC(=O)C2CC(=O)N(c3ccc(C)cc3)C2)c1C (stereo unspecified) | – | -26
11 | COc1ccc([C@H]2CC(=O)C=C(c3ccnc4ccc(Cl)cc34)C2)cc1 | – | -22.9
12 | O=[N+]([O-])c1ccccc1Nc1nc(-c2cccnc2)cs1 | 15.1 µM (active) | –
13 | N#Cc1ccc(C(=O)N2CCC3CC2c2cc(-c4ccccc4)ccc23)cc1 (stereo unspecified) | – | -24.4
14 | Cn1c(=O)cc2c3c(c(N4CCCCC4)ccc31)C(=O)c1ccccc1-2 | 3.38 µM (active) | –
15 | COc1cc(/C=C2\SC(=S)N(CCC(=O)Nc3cccc(O)c3)C2=O)cc(OC)c1OC | – | -18.9
16 | O=c1c(CO)cc(CO)cc(CO)c1O | 5.36 µM (active) | –
17 | CCc1nc2ccc(C(=O)NCCOc3ccc(OC)cc3)cn2c1N(CCC(C)C)CCN(C)C | – | -16.6
18 | CN(C)c1ccc(/C=C/c2ccnc3ccc(-c4ccccc4)cc23)cc1 | 21.3 µM (active) | –
19 | O=S(=O)(Nc1nnc(-c2ccccc2)s1)c1ccc(Cl)cc1 | 15.1 µM (active) | –
20 | COc1ccc(S(=O)(=O)N2CCN(C(=O)c3cc4c(s3)CCC4)CC2)cc1 | – | -25.3
21 | Cc1nc(S/C(=C\c2ccc(-c3ccc(C(=O)O)c(Cl)c3)o2)C(=O)O)n[nH]1 | 15.1 µM (active) | –
22 | CC(C)OCCCNC(=O)c1ccccc1NC(=O)C1=CSCCO1 | – | -8.43
23 | COc1ccc(NC(=O)c2ccc(CN3CCc4ccccc4C3)cc2)c(OC)c1 | – | -24.9
24 | CS(=O)(=O)c1ccc2nc(NC(=O)c3ccccc3Cl)sc2c1 | – | -4.83

Row | SMILES | Potency | activity change, negative = inhibition [%]
25 | Nc1ccc2c(c1Cl)C(=O)c1ccc(N)c(Cl)c1C2=O | 3.01 µM (active) | –
26 | CCn1c(C)cc(/C=C2/SC(=O)N(C(C)C(=O)OC)C2=O)c1C (stereo unspecified) | – | -22.8
27 | O=C(Nc1ccc(S(=O)(=O)Nc2cnc3ccccc3n2)cc1)c1ccc(Cl)c([N+](=O)[O-])c1 | 16.9 µM (active) | –
28 | Cc1cc(=O)n2[nH]c(Nc3cccc(Cl)c3)nc2n1 | – | -20.9
29 | CC(=O)Oc1ccc(C(=O)OCC(=O)c2c(N)n(C)c(=O)n(C)c2=O)cc1OC(C)=O | 4.78 µM (active) | –
30 | COC(=O)c1ccccc1NC(=S)NC(=O)c1ccc(C)cc1 | 13.5 µM (active) | –
31 | CCc1ccc(NC(=O)COC(=O)c2ccccc2OCC(=O)N(C)C)cc1 | – | -4.47
32 | COc1ccccc1CNC(=O)CSc1ccc(-c2ccccn2)nn1 | 12 µM (active) | –
33 | CCN1C(=O)c2cccc3c(S(=O)(=O)N(C(C)=O)c4ccc(OC(C)=O)cc4)ccc1c23 | 15.1 µM (active) | –
34 | CCn1c2ccccc2c2cc(NC(=O)COC(=O)c3ccc(NC(=O)CC#N)cc3)ccc21 | – | -9.27
35 | Cc1ccc(NC(=O)c2ccc3c(c2)OCO3)cc1S(=O)(=O)N1CCOCC1 | 9.53 µM (active) | –
36 | COc1ccc(C(=O)Nc2nnc(-c3ccccc3)o2)cc1OC | 19 µM (active) | –
37 | COc1ccc(CNC(=O)C2CCN(S(=O)(=O)c3ccc4nc5c(c(C(=O)O)c4c3)CCCC5)CC2)cc1 | 15.1 µM (active) | –
38 | O=C(NN1C(=O)/C(=C\c2ccc(O)c([N+](=O)[O-])c2)SC1=S)c1ccccc1Cl | 12 µM (active) | –
39 | COc1cccc(/C=N/N2C(=O)CSC2=S)c1O | 0.478 µM (active) | –
40 | CC(Oc1ccc(F)cc1)C(=O)Nc1cc(S(=O)(=O)N2CCCCC2)ccc1N1CCN(C)CC1 (stereo unspecified) | – | -25.7
41 | COc1ccc(N)cc1-n1c(C)ccc1C | – | -0.42
42 | CCN(CC)C(=O)c1ccc(O)c(OC)c1 | – | 1.29
43 | O=C(Oc1ccc(C(=S)N2CCOCC2)cc1)c1ccccc1[N+](=O)[O-] | 13.5 µM (active) | –
44 | Cc1cnc2c(C)ccc(C)c2c1/C=C/c1ccc(N(C)C)cc1 | 6.01 µM (active) | –
45 | CCN(CC)c1ccc(/C=C/c2c(C)cnc3ccc(C)cc23)cc1 | 8.49 µM (active) | –
46 | COc1cc(NC(=O)c2ccccc2Cl)ccc1NC(=O)c1cccs1 | – | -14.2
47 | Cc1c(C(=O)O)cccc1-c1ccc(/C=C2\SC(=O)NC2=O)o1 | – | -17.9
48 | CC(C(=O)O)N1C(=O)/C(=C/C=C/c2ccco2)SC1=S (stereo unspecified) | 3.79 µM (active) | –

Row | SMILES | Potency | activity change, negative = inhibition [%]
49 | Cc1ccc(Nc2nc(N)nc(CSc3nnc(C)s3)n2)cc1 | – | -27.8
50 | COc1ccc2cc(C(=O)N3CCN(c4ccc(F)cc4)CC3)[nH]c2c1 | – | -5.52
51 | O=c1cc2c(=O)oc3cc(O)c(O)oc3c2c(O)c1O | 1.2 µM (active) | –
52 | CC1CCN(C(=O)Nc2ccc3nc(-c4ccco4)c(-c4ccco4)nc3c2)CC1 | 6.75 µM (active) | –
53 | COC(=O)c1cc2c(ccc3ccccc32)oc1=O | 7.57 µM (active) | –
54 | O=[N+]([O-])c1ccc(/C=C2\C=Cc3ccccc32)cc1 | 4.78 µM (active) | –
55 | COc1ccc(Cc2nc3c4c(ncn3n2)Oc2ccc3ccccc3c2C4c2ccc(OC)c(OC)c2)cc1 (stereo unspecified) | – | -18.2
56 | O=C(O)c1c2c(nc3ccc(S(=O)(=O)N4CCC(C(=O)NC5CCCC5)CC4)cc13)CCCCC2 | – | -12.6
57 | Cc1c(NC(=O)c2ccco2)cccc1C(=O)NN1C(=O)c2ccccc2C1=O | – | -17.1
58 | CN(C)c1ccc(C(=C2C=CC(=[N+](C)C)C=C2)c2ccc(N(C)C)cc2)cc1 | 6.01 µM (active) | –
59 | Cc1cc(C)n2nc(SCCOc3ccccc3F)nc2n1 | 15.1 µM (active) | –
60 | Clc1ccc(-n2nnnc2-c2cnc3ccccc3c2-c2ccccc2)cc1 | – | -27.9
61 | Cc1cc(Br)c(NC(=O)c2ccccc2[N+](=O)[O-])cc1C | – | -9.39
62 | CCOc1ccc(NC(=O)COc2cccc3cccnc23)cc1S(=O)(=O)N1CCCC1 | 19 µM (active) | –
63 | Cc1ccc(C)c2c(/C=C/c3ccc(N(C)C)cc3)ccnc12 | 5.36 µM (active) | –
64 | CCN1CCN(c2ncnc3scc(-c4ccc(C)cc4)c23)CC1 | – | -19
65 | Cn1c(N)c(C(=O)CSc2nnc(NC3CCCCC3)s2)c(=O)n(C)c1=O | – | -28.7
66 | COc1ccc(-n2c(SCC(=O)Nc3cc(C(=O)O)ccc3C)nc3ccccc3c2=O)cc1Cl | 8.49 µM (active) | –
67 | COc1ccccc1N1CCN(/N=C/C=C\c2ccccc2[N+](=O)[O-])CC1 | 15.1 µM (active) | –
68 | Cc1ccc2c(/C=C/c3ccc(N(C)C)cc3)c(C)cnc2c1 | 8.49 µM (active) | –
69 | CCOc1ccc(S(=O)(=O)N2CCN(C)CC2)cc1NC(=O)c1ccccc1F | 8.49 µM (active) | –
70 | CN(C)c1ccc(/C=C2\C=Cc3ccccc32)c(Cl)c1 | 6.75 µM (active) | –
71 | CN(C)c1ccc(/C=C/C=C2/C=Cc3ccccc32)cc1 | 4.26 µM (active) | –
72 | O=C(c1ccc2c(=O)n3c(nc2c1)CCCCC3)N1CCN(c2cccc(Cl)c2)CC1 | 16.9 µM (active) | –

Row | SMILES | Potency | activity change, negative = inhibition [%]
73 | Cc1cccc2cn[nH]c12 | – | -0.6
74 | Cc1ccc(C(=O)ON=C2CCN(c3ccc([N+](=O)[O-])cc3)CC2)cc1 | – | -23.5
75 | Fc1ccc(-c2ccc(CNCc3ccccn3)o2)cc1 | 19 µM (active) | –
76 | CC(=O)Oc1cccc2c1C(=O)c1c(OC(C)=O)cc(C(=O)O)cc1C2=O | 16.9 µM (active) | –
77 | O=C1N=c2ccccc2=C1c1sc(Nc2cccc(O)c2)nc1O | – | -24.2
78 | CC(C)(C)NC(=O)c1cccc(NC(=O)c2ccc(NC(=O)c3ccco3)cc2)c1 | – | -21
79 | CC1CCCCC1Nc1nc2ccc(Cl)cc2n2cnnc12 (stereo unspecified) | – | -24
80 | Cn1nnnc1SCC(=O)Nc1ccc2c(c1)OCO2 | – | -11
81 | CC(SC1=NCCS1)C(=O)Nc1nnc(-c2ccc(Br)cc2)s1 (stereo unspecified) | 6.01 µM (active) | –
82 | Cc1ccc(Nc2c(-c3ccccn3)nc3ccc(C)cn23)cc1 | 4.26 µM (active) | –
83 | CC(=O)Oc1cccc(C(=O)Nc2cccc(C(=O)Nc3ccccc3C(=O)O)c2)c1 | 15.1 µM (active) | –
84 | O=C(Nc1cccc(-c2nnc(-c3ccco3)o2)c1)c1ccccc1 | – | -19.3
85 | Cc1ccc(-n2[nH]c(C)c(C=Nc3ccc(S(=O)(=O)Nc4nccs4)cc3)c2=O)cc1C | 8.49 µM (active) | –
86 | Cc1cc2oc(C(=O)N(Cc3ccc(N(C)C)cc3)CC3CCCO3)c(C)c2cc1C (stereo unspecified) | 8.49 µM (active) | –
87 | COc1cc(OC)c(OC)cc1CCC(C)NCCC(c1ccccc1)c1ccccc1 (stereo unspecified) | 8.49 µM (active) | –
88 | COc1ccc(CN(CCN(C)C)c2ccccn2)cc1 | – | -3.21
89 | COc1cc(C=NO)nc(-c2ccccn2)c1 | 1.2 µM (active) | –
90 | Cc1ccc(NC(=O)c2cc(=O)c3ccccc3o2)cc1S(=O)(=O)N1CCCCC1 | 12 µM (active) | –
91 | COc1ccccc1-n1c(SCC(=O)Nc2cc(C)on2)nc2c(c1=O)SCC2 | – | -20.4
92 | Cc1c(CCC(=O)NCCCCCC(=O)O)c(=O)oc2cc3occ(-c4ccccc4)c3cc12 | 15.1 µM (active) | –
93 | CS(=O)(=O)c1ccc(C(=O)Nc2nc(-c3ccco3)c(-c3ccco3)s2)cc1 | 12 µM (active) | –
94 | OCCN(Cc1cccnc1)Cc1ccccn1 | 5.36 µM (active) | –
95 | N#C/C(=C\C1=C(N2CCOCC2)C(=C\c2ccccc2)/CC1)C(=O)Nc1ccccc1F | 1.07 µM (active) | –
96 | Cc1nn(-c2ccccc2)c2c1C(c1cccnc1)N1C=C(S(=O)(=O)N3CCCCC3)C=CC1=N2 (stereo unspecified) | – | -26.3
